SMILES strings stand for the structures. Records with an inconclusive call do not appear. Unmarked numbers belong to inactive results. Activity calls are given as the source filed them. The call rests on the fitted dose curve; in most records, active means well fitted curve in the direction sought with a large enough effect in the repeat runs; inconclusive means weak or mixed curves; inactive means no such curve, though single readings can be large; an effect the other way counts as inactive or inconclusive.
On the % scale 0 is the no-effect control and ±100 the full control effect.

The nature of one test: qHTS assay to identify small molecule antagonists of the TGF-beta/Smad signaling pathway - cell viability counter screen (AID 1346824). Further: nearly all actives have a fitted effect of over 50% in size. As to conditions: SBE-bla HEK293T viability, CellTiter-Glo luminescence; series mostly up to 76.8 µM; viability change, negative = cytotoxic: at the top concentration. An outline of the steps:
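SBE-bla HEK 293T cells, incubated overnight, then compound plus 0.25 ng/mL TGF-beta1 (stock added) for 5 hr at 37 C. Viability was read in the same wells by CellTiter-Glo luminescence after 30 min at room temperature.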
(qHTS replaces the single test concentration by a dilution series.)
With `Cc1cccc(CN2CCN(C(c3ccccc3)c3ccc(Cl)cc3)CC2)c1` (stereo not given), the “viability change, negative = cytotoxic” value is -23.1% [at 35.3 µM]. Consider `N#CSc1ccc(N)c([N+](=O)[O-])c1`, for which the “viability change, negative = cytotoxic” value was -5.99%. Same read-out and setting: next, `O=C(c1ccc(F)cc1)C1CCN(CCn2c(=O)[nH]c3ccccc3c2=O)CC1`: 7.87% [at 35.3 µM]; `O=C(O)c1cc(O)c2c(c1)C(=O)c1cccc(O)c1C2=O`: 10.3%.

The next test in a line: qHTS assay to identify small molecule agonists of the TGF-beta/Smad signaling pathway - cell viability counter screen (AID 1346829). Further: nearly all actives have a fitted effect of over 45% in size. Further: potency means the concentration at half of the fitted maximal effect. On activity change, negative = cytotoxicity: top concentration of the series differs between compounds. As to conditions: SBE-bla HEK293T viability, CellTiter-Glo luminescence, 5 h; series mostly up to 76.8 µM; activity change, negative = cytotoxicity: at the top concentration. In outline:
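Compound-treated SBE-bla HEK 293T cells (5 hr, 37 C) were assessed for viability with CellTiter-Glo in parallel with the reporter read.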
As to `CCC(N)(CO)CO`, the “activity change, negative = cytotoxicity” value was 4.18%. Turning to `O=C(OCC1CO1)C1CCCCC1C(=O)OCC1CO1` (stereo not given), the “activity change, negative = cytotoxicity” value is 0.292%. Still for that read-out and setting: next, `CSc1ccc(/C=C2/C(C)=C(CC(=O)O)c3cc(F)ccc32)cc1`: -2.28% [at 35.3 µM]; `CN(C)[C@@H]1C(=O)C(C(N)=O)=C(O)[C@@]2(O)C(=O)C3=C(O)c4c(O)cccc4C[C@H]3C[C@@H]12`: 11% [at 35.3 µM]; `CC(C)n1nc(-c2cc3cc(O)ccc3[nH]2)c2c(N)ncnc21`: -5.51% [at 35.3 µM]. As to `Fc1ccc([C@@H]2CCNC[C@H]2COc2ccc3c(c2)OCO3)cc1`, the “activity change, negative = cytotoxicity” value was 0% [at 35.3 µM]. On the same count and under the same terms, under `O=[N+]([O-])c1cc(Cl)c(Cl)c(Cl)c1Cl` stands 0.347%. In the case of `CCCCCCCCn1sc(Cl)c(Cl)c1=O`, the Potency is 34.7 µM (active).

Consider `O=C(Oc1ccccc1)c1ccccc1C(=O)Oc1ccccc1`, for which the “activity change, negative = cytotoxicity” value is -6.04%. Same read-out and setting: next, `O=C1c2ccccc2Cc2ccccc21`: 1.84%. In the case of `Nc1cc(C(F)(F)F)ccc1S`, the “activity change, negative = cytotoxicity” value was 0.82% [at 35.3 µM]. Still for that read-out and setting: next, `Oc1cccc2cc3cccc(O)c3c(O)c12`: 18.9%; `O=C(O)c1c(Cl)cccc1Cl`: -0.706%; `CCCCCCCC(=O)[O-].CCCCCCCC(=O)[O-].[Zn+2]`: -15.6% [at 35.3 µM]. Regarding `Cc1oc(-c2ccccc2)nc1CCC(=O)c1ccc(CC2SC(=O)NC2=O)cc1` (stereo not given), the “activity change, negative = cytotoxicity” value is 6.97% [at 35.3 µM]. Same read-out and setting: next, `COc1c(C)c2c(c(O)c1C/C=C(\C)CCC(=O)O)C(=O)OC2`: -9.56% [at 35.3 µM].

The record behind these values is PubChem BioAssay (Tox21).
